Among the data in PMC7862700, “An all-to-all approach to the identification of sequence-specific readers for epigenetic DNA modifications on cytosine” are binding signal values, retold here.

What all share (experiment): DAPPL (digital affinity profiling via proximity ligation, sequencing); 10 mM Tris-HCl pH 7.5, 50 mM NaCl, 1 mM DTT, 4% glycerol, room temperature, 30 min; GST-TFs on glutathione beads, 16-mer random dsDNA library, 0.1% formaldehyde crosslink after washing; high values mean tight binding
The target of one experiment is T1, FEV (Homo sapiens, UniProt Q99581 1-238).
T1 sequence: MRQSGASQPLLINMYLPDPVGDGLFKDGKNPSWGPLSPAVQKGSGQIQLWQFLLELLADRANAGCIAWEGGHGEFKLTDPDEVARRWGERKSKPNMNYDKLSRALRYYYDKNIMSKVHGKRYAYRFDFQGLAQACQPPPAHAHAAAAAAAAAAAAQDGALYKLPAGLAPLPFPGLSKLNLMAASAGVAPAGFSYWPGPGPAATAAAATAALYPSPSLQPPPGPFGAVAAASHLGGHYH
Particulars: protein: recombinant; tags: N-terminal GST; dsDNA, one strand shown. The procedure, abridged: (§1)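 Human transcription factors fused to GST were expressed in yeast, captured on glutathione beads, given DNA barcodes and pooled with a GST-only negative control. Pools were incubated with 200 nmole of a 16-mer random double-stranded DNA library in Tris/NaCl/DTT/glycerol buffer at room temperature for 30 min. They were then washed, crosslinked with 0.1% formaldehyde, proximity-ligated (BsaI/T4 ligase, 1 h, 37 °C), PCR-amplified and sequenced on an Illumina NextSeq500. Binding signal is each 6-mer's read frequency for a factor divided by its frequency for the GST control.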

In the next experiment the target is ETV5 (Homo sapiens, UniProt P41161 1-510). The conditions noted are these: protein: recombinant; tags: N-terminal GST; dsDNA, one strand shown. The procedure, abridged: as §1
Chain of ETV5 (P41161 whole entry): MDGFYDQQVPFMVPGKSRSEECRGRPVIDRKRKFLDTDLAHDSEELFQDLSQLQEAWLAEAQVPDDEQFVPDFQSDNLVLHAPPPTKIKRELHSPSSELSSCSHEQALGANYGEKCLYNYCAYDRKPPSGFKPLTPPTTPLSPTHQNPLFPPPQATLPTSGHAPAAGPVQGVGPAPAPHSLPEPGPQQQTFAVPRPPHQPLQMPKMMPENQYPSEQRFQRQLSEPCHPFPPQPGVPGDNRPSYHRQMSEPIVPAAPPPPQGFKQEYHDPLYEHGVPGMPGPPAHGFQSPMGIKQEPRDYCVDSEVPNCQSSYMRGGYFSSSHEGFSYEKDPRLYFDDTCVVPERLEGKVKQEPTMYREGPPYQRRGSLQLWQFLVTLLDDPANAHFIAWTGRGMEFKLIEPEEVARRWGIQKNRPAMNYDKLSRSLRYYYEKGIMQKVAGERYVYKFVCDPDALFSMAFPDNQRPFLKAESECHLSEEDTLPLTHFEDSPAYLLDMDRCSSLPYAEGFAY
The next experiment has as its target HSF1 (Homo sapiens, UniProt Q00613 1-529). The conditions noted are these: protein: recombinant; tags: N-terminal GST; chain copies: 3; dsDNA, one strand shown. Summed up: as §1
The target of the next experiment is T2, SPIC (Homo sapiens, UniProt Q8N5J4 1-248).
T2 sequence: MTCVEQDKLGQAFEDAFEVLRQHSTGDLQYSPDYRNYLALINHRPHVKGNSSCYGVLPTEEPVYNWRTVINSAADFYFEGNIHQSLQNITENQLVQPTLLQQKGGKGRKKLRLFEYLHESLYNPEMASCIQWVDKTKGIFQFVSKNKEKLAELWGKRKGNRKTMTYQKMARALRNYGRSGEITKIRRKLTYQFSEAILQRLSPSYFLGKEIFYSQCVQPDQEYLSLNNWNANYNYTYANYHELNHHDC
The conditions noted are these: protein: recombinant; tags: N-terminal GST; dsDNA, one strand shown. Summed up: as §1

The target of the next experiment is ELF4 (Homo sapiens, UniProt Q99607 1-663). Particulars: protein: recombinant; tags: N-terminal GST; dsDNA, one strand shown. Summed up:
as §1

A further experiment concerns the target T3, ELK4 (Homo sapiens, UniProt P28324-2 1-405).
T3 sequence: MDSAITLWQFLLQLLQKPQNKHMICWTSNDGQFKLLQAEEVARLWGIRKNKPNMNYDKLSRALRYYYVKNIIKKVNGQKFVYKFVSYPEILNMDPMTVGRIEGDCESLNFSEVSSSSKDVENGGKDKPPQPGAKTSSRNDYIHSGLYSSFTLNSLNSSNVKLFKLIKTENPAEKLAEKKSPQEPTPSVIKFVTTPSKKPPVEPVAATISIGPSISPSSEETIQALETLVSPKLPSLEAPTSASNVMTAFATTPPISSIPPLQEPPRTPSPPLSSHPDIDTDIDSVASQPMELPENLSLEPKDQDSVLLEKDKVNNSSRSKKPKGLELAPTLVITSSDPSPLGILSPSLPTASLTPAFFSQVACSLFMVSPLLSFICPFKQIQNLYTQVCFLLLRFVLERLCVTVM
Particulars: protein: recombinant; tags: N-terminal GST; dsDNA, one strand shown. The procedure, abridged: as §1

For a further experiment, the target named is T4, ETV2 (Homo sapiens, UniProt O00321 1-342).
T4 sequence: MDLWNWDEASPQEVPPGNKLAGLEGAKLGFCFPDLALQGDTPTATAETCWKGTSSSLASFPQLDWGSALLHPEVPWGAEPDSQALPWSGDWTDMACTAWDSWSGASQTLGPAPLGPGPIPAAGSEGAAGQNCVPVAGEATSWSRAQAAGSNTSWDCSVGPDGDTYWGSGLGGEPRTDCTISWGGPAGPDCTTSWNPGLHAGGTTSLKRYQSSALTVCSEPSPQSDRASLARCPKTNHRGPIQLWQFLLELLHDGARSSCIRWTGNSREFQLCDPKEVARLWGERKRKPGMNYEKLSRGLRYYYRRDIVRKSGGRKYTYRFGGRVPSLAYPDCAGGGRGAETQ
Particulars: protein: recombinant; tags: N-terminal GST; dsDNA, one strand shown. Summed up:
as §1

The next experiment concerns the target T5, ELF3 (Homo sapiens, UniProt P78545 1-371).
T5 sequence: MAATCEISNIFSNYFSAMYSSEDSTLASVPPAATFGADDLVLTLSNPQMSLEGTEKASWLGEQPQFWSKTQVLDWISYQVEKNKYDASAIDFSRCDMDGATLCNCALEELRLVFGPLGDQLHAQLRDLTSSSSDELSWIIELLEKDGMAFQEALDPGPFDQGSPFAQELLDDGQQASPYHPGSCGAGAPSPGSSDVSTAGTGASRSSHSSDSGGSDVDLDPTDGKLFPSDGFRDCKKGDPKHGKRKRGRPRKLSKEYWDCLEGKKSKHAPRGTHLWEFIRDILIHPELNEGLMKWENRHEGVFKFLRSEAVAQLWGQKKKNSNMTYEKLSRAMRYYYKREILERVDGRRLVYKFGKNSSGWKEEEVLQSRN
Particulars: protein: recombinant; tags: N-terminal GST; dsDNA, one strand shown. The procedure, abridged: as §1

The target of a further experiment is ETV1 (Homo sapiens, UniProt P50549 1-477). The conditions noted are these: protein: recombinant; tags: N-terminal GST; dsDNA, one strand shown. The procedure, abridged:
as §1

Chain of ELF4 (Q99607 whole entry): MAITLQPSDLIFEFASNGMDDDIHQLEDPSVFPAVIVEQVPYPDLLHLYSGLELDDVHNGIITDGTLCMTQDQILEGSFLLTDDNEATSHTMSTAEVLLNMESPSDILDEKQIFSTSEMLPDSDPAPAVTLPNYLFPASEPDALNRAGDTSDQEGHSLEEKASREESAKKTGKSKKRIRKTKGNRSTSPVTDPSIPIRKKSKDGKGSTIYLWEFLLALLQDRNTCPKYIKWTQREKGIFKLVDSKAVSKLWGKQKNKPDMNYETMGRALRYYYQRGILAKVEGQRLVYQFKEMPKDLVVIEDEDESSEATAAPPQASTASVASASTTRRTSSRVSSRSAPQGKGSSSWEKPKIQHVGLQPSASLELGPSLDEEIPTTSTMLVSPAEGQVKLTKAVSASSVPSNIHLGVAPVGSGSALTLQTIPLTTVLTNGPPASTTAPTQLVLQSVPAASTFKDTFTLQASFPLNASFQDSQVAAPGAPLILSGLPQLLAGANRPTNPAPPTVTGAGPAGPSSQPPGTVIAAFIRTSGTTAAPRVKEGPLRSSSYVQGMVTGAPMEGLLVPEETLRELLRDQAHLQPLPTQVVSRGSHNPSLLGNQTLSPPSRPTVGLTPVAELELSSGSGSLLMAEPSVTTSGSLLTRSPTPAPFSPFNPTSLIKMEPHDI
Chain of ETV1 (P50549 whole entry): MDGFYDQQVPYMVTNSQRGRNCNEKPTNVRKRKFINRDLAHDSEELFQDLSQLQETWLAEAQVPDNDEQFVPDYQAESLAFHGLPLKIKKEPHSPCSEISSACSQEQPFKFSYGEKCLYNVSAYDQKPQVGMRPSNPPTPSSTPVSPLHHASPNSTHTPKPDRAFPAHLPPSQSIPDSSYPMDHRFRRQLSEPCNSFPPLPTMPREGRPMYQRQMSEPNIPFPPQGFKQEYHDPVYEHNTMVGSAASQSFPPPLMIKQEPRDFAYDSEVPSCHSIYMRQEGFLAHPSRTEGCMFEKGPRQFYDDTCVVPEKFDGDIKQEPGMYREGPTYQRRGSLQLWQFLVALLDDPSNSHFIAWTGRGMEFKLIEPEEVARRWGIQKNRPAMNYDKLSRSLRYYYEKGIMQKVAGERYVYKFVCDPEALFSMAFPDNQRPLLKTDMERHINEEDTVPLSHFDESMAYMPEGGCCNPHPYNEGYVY
Chain of HSF1 (Q00613 whole entry): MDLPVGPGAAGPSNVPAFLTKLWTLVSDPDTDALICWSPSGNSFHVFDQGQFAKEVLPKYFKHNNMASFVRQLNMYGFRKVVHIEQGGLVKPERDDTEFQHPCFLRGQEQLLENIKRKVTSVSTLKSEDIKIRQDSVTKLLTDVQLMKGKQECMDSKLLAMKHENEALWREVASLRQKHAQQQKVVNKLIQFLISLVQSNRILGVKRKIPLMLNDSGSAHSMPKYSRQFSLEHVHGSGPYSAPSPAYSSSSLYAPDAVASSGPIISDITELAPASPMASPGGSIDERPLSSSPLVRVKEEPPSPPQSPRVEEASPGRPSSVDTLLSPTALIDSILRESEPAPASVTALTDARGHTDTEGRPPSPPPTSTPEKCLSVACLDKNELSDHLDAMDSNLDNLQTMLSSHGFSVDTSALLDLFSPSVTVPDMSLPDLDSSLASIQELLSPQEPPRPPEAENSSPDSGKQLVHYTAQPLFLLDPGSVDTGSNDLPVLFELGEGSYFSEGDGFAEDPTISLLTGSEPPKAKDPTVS

Take ATGTGG: the binding signal in the experiment with FEV was 1.2 fold enrichment (6-mer frequency, TF over GST control); with ETV5, 1.09 fold enrichment (6-mer frequency, TF over GST control); with HSF1, 1.04 fold enrichment (6-mer frequency, TF over GST control); with SPIC, 1.18 fold enrichment (6-mer frequency, TF over GST control); in the experiment with ELF4, 1.15 fold enrichment (6-mer frequency, TF over GST control); in the experiment with ELK4, 1.27 fold enrichment (6-mer frequency, TF over GST control). The binding signal with ETV2 was 1.28 fold enrichment (6-mer frequency, TF over GST control); with ELF3, 1.26 fold enrichment (6-mer frequency, TF over GST control); with ETV1, 1.12 fold enrichment (6-mer frequency, TF over GST control).

As to TCGCAC, the binding signal with FEV is 1.12 fold enrichment (6-mer frequency, TF over GST control); with ETV5, 1.01 fold enrichment (6-mer frequency, TF over GST control); in the experiment with HSF1 it was 1.03 fold enrichment (6-mer frequency, TF over GST control); with SPIC, 1.06 fold enrichment (6-mer frequency, TF over GST control); in the experiment with ELF4, 1.13 fold enrichment (6-mer frequency, TF over GST control); in the experiment with ELK4 it was 1.08 fold enrichment (6-mer frequency, TF over GST control). Further, the binding signal with ETV2 is 1.07 fold enrichment (6-mer frequency, TF over GST control); with ELF3, 1.18 fold enrichment (6-mer frequency, TF over GST control); with ETV1, 1.04 fold enrichment (6-mer frequency, TF over GST control).

With ACGTAC, the binding signal was 1.17 fold enrichment (6-mer frequency, TF over GST control) with FEV; 1.21 fold enrichment (6-mer frequency, TF over GST control) in the experiment with ETV5; 1.04 fold enrichment (6-mer frequency, TF over GST control) in the experiment with HSF1; 1.18 fold enrichment (6-mer frequency, TF over GST control) with SPIC; 1.23 fold enrichment (6-mer frequency, TF over GST control) with ELF4; 1.24 fold enrichment (6-mer frequency, TF over GST control) with ELK4. Also, the binding signal with ETV2 is 1.32 fold enrichment (6-mer frequency, TF over GST control); in the experiment with ELF3 it was 1.25 fold enrichment (6-mer frequency, TF over GST control); in the experiment with ETV1, 1.18 fold enrichment (6-mer frequency, TF over GST control).

Take CACCGA: the binding signal with FEV was 1.1 fold enrichment (6-mer frequency, TF over GST control); with ETV5, 1.1 fold enrichment (6-mer frequency, TF over GST control); in the experiment with HSF1 it was 1.06 fold enrichment (6-mer frequency, TF over GST control); in the experiment with SPIC, 1.05 fold enrichment (6-mer frequency, TF over GST control); in the experiment with ELF4 it was 1.08 fold enrichment (6-mer frequency, TF over GST control); in the experiment with ELK4, 1.13 fold enrichment (6-mer frequency, TF over GST control). Besides, the binding signal in the experiment with ETV2 is 1.1 fold enrichment (6-mer frequency, TF over GST control); in the experiment with ELF3, 1.04 fold enrichment (6-mer frequency, TF over GST control); with ETV1, 1.1 fold enrichment (6-mer frequency, TF over GST control).

Turning to TTCCGT, the binding signal with FEV is 1.86 fold enrichment (6-mer frequency, TF over GST control); in the experiment with ETV5, 1.99 fold enrichment (6-mer frequency, TF over GST control); in the experiment with HSF1, 1.02 fold enrichment (6-mer frequency, TF over GST control); with SPIC, 2.02 fold enrichment (6-mer frequency, TF over GST control); with ELF4, 1.67 fold enrichment (6-mer frequency, TF over GST control); in the experiment with ELK4, 1.89 fold enrichment (6-mer frequency, TF over GST control). The binding signal with ETV2 is 1.88 fold enrichment (6-mer frequency, TF over GST control); with ELF3, 1.74 fold enrichment (6-mer frequency, TF over GST control); in the experiment with ETV1 it was 1.82 fold enrichment (6-mer frequency, TF over GST control).

On to ACTCGC, for which the binding signal in the experiment with FEV is 1.14 fold enrichment (6-mer frequency, TF over GST control); in the experiment with ETV5 it was 1.15 fold enrichment (6-mer frequency, TF over GST control); with HSF1, 1.1 fold enrichment (6-mer frequency, TF over GST control); with SPIC, 1.2 fold enrichment (6-mer frequency, TF over GST control); with ELF4 it was 1.1 fold enrichment (6-mer frequency, TF over GST control); with ELK4 it was 1.14 fold enrichment (6-mer frequency, TF over GST control). Also, the binding signal was 1.12 fold enrichment (6-mer frequency, TF over GST control) in the experiment with ETV2; 1.21 fold enrichment (6-mer frequency, TF over GST control) with ELF3; 1.15 fold enrichment (6-mer frequency, TF over GST control) in the experiment with ETV1.

Turning to TGTACC, the binding signal with FEV was 1.38 fold enrichment (6-mer frequency, TF over GST control); with ETV5, 1.4 fold enrichment (6-mer frequency, TF over GST control); with HSF1, 1.03 fold enrichment (6-mer frequency, TF over GST control); in the experiment with SPIC, 1.39 fold enrichment (6-mer frequency, TF over GST control); with ELF4, 1.26 fold enrichment (6-mer frequency, TF over GST control); with ELK4, 1.39 fold enrichment (6-mer frequency, TF over GST control). For the same sequence, the binding signal with ETV2 is 1.35 fold enrichment (6-mer frequency, TF over GST control); in the experiment with ELF3, 1.38 fold enrichment (6-mer frequency, TF over GST control); with ETV1, 1.37 fold enrichment (6-mer frequency, TF over GST control).

As to ACGACG, the binding signal with FEV was 1.17 fold enrichment (6-mer frequency, TF over GST control); with ETV5, 1.18 fold enrichment (6-mer frequency, TF over GST control); with HSF1 it was 1.02 fold enrichment (6-mer frequency, TF over GST control); in the experiment with SPIC, 1.05 fold enrichment (6-mer frequency, TF over GST control); with ELF4, 1.2 fold enrichment (6-mer frequency, TF over GST control); with ELK4, 1.17 fold enrichment (6-mer frequency, TF over GST control). Besides, the binding signal with ETV2 is 1.16 fold enrichment (6-mer frequency, TF over GST control); with ELF3, 1.17 fold enrichment (6-mer frequency, TF over GST control); with ETV1 it was 1.01 fold enrichment (6-mer frequency, TF over GST control).
